Results reported in PubChem BioAssay (NCI).
This is part of a sample that, as a whole, favours compounds with a hit. Of some 83,000 tested, about 20% had one in any assay.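 Growth was measured after 48 h exposure to one concentration of compound in 96-well plates. Values under 10 count as active.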 Active and inactive are the calls of the source.

What follows are compounds tested on SK-MEL-2 melanoma (assay: NCI-60 one-dose screen, 48 h (100 = growth as untreated, 0 = no growth, -100 = all killed)). Settings: 10 µM unless noted.

SMILES | growth
Cc1ccc(N2C(=O)c3cccc4c(N)c(S(=O)(=O)O)cc(c34)C2=O)cc1 | 82.3% (inactive)
Clc1ncnc2nc[nH]c12 | 118% (inactive)
C/C(=N\Nc1ccc([N+](=O)[O-])cc1[N+](=O)[O-])c1ccc(Br)cc1 | 97.4% (inactive)
N#Cc1ccc(OC(=O)Nc2c(Cl)cc(Cl)cc2Cl)cc1 | 118% (inactive)
Nc1ncnc2c1ncn2C1OC(CO)C2OC21 (stereo not drawn) | 95.2% (inactive)
CN(C)c1ccc(/C=C/C(=O)c2ccc(NC(N)=O)cc2)cc1 | 103% (inactive)
NC(=O)N1CCOCC1 | 105% (inactive)
CN1C(=O)NC(c2ccc(Cl)cc2)(c2ccc(Cl)cc2)C1=O | 80.6% (inactive)
Cc1ccc(C)c(CN(C)C)c1O | 143% (inactive)
O=C(OCC1CCCO1)c1ccc([N+](=O)[O-])cc1 (stereo not drawn) | 103% (inactive)
S=C(NCc1ccccc1)N1CCC(CCCC2CCN(C(=S)NCc3ccccc3)CC2)CC1 | 114% (inactive)
N#Cc1ccc2nc[nH]c2c1 | 102% (inactive)
O=S(=O)(O)c1cccc2cccnc12 | 108% (inactive)
O=S(=O)(O)c1cccnc1 | 136% (inactive)
S=CN1CCCCC1 | 124% (inactive)
Cc1ccccc1CC(N)C(=O)O (stereo not drawn) | 109% (inactive)

What follows are compounds tested on EKVX NSCLC in the same assay as above. Settings: 10 µM unless noted.

SMILES | growth
O=C(O)Cc1ccccn1 | 109% (inactive)
CC(C)(C)CC1(C)NC(=O)NC1=O (stereo not drawn) | 108% (inactive)
COc1cc(CC#N)c([N+](=O)[O-])cc1OC | 111% (inactive)
CN(C)CCOC(=O)Nc1ccc(Cc2ccc(NC(=O)OCCN(C)C)cc2)cc1 | 102% [100 µM] (inactive)
Cc1cc2nc(C)c(C)nc2cc1C | 98.4% (inactive)
CCCCc1ccc2nc(NC(=O)OC)[nH]c2c1 | 60.3% (inactive)
NCC(O)C(O)C(O)C(O)CO (stereo not drawn) | 102% (inactive)
CCNc1ccc2ccccc2c1N=Nc1ccc(N=Nc2ccccc2)cc1 | 98.5% (inactive)
O=Cc1ccc(O)c(O)c1 | 103% (inactive)
CC(=O)C1C(=O)C(=O)N(c2cccc([N+](=O)[O-])c2)C1=O (stereo not drawn) | 108% (inactive)
C1Cc2onc(-c3noc4c3CCC4)c2C1 | 104% (inactive)
O=C(O)c1cc(I)ccc1O | 100% (inactive)
C=CCS(C)(=O)=O | 91.3% (inactive)
O=C(OCc1ccccc1)n1nnc2ccccc21 | 98.2% (inactive)
CC(=O)N=c1ccc2nc3c(cc(N)c4ccccc43)oc-2c1 | 2.37% (active)
CN1CCCN(C(c2ccccc2)c2ccc(Cl)cc2)CC1 (stereo not drawn) | 94.8% (inactive)
COc1ccc(/C=C\C(=O)/C=C/c2ccc(OC)cc2)cc1 | 93.2% (inactive)
CCOC(=O)c1ccc(NC(C)=O)o1 | 111% (inactive)
CCOC(=O)c1cc(Cl)c(O)c(Cl)c1 | 109% (inactive)

SMILES | growth
NNc1ncccn1 | 102% (inactive)
CCCC1OC(c2ccco2)OCC1CC (stereo not drawn) | 96.4% (inactive)
Cc1ccc(N2C(=O)c3cccc4c(N)c(S(=O)(=O)O)cc(c34)C2=O)cc1 | 113% (inactive)
Clc1ncnc2nc[nH]c12 | 101% (inactive)
C/C(=N\Nc1ccc([N+](=O)[O-])cc1[N+](=O)[O-])c1ccc(Br)cc1 | 96.4% (inactive)
N#Cc1ccc(OC(=O)Nc2c(Cl)cc(Cl)cc2Cl)cc1 | 107% (inactive)
Nc1ncnc2c1ncn2C1OC(CO)C2OC21 (stereo not drawn) | 105% (inactive)
CN(C)c1ccc(/C=C/C(=O)c2ccc(NC(N)=O)cc2)cc1 | 89.3% (inactive)
NC(=O)N1CCOCC1 | 108% (inactive)
CN1C(=O)NC(c2ccc(Cl)cc2)(c2ccc(Cl)cc2)C1=O | 91.5% (inactive)
Cc1ccc(C)c(CN(C)C)c1O | 98.1% (inactive)
O=C(OCC1CCCO1)c1ccc([N+](=O)[O-])cc1 (stereo not drawn) | 106% (inactive)
S=C(NCc1ccccc1)N1CCC(CCCC2CCN(C(=S)NCc3ccccc3)CC2)CC1 | 83.5% (inactive)
N#Cc1ccc2nc[nH]c2c1 | 104% (inactive)
O=S(=O)(O)c1cccc2cccnc12 | 110% (inactive)
O=S(=O)(O)c1cccnc1 | 93.7% (inactive)
S=CN1CCCCC1 | 96.7% (inactive)
Cc1ccccc1CC(N)C(=O)O (stereo not drawn) | 103% (inactive)
